Rows were chosen to be rich in hits. Some 7.4% of all compounds tested hit in one or more screens of this group.
NPC1 prom act: NPC1 promoter activation | Huh7 NPC1 promoter luciferase reporter, 24 h | Potency, µM (top dose mostly 9.22 µM), for the others: at the top dose activation, hits mostly activators | 320,000 tested, 2.4% active; further: % of control where 0% means no effect; nearly all actives have a fitted effect of over 60% in size
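Huh7 cells stably carrying NPC1 promoter–luciferase, plated in Opti-MEM with 10% FBS for 2 h, were exposed to compound in DMSO for 24 h at 37 °C; luciferase reagent was added for 10 min and luminescence read.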
FLuc modulator: counter-screen for miR-21 project: firefly luciferase inhibitors or activators. P08659. purified FLuc, Km substrates, luminescence inhibition. Potency, µM (doses to about 57.5 µM), inactives show at the highest dose activity change, negative = inhibition, actives largely listed as inhibitors. 360,000 tested, 6.9% active;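 further: plate controls were vehicle for no effect and reference inhibitor for full effect; nearly all actives have a fitted effect of over 55% in size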
Target sequence (P08659 whole entry, looked up): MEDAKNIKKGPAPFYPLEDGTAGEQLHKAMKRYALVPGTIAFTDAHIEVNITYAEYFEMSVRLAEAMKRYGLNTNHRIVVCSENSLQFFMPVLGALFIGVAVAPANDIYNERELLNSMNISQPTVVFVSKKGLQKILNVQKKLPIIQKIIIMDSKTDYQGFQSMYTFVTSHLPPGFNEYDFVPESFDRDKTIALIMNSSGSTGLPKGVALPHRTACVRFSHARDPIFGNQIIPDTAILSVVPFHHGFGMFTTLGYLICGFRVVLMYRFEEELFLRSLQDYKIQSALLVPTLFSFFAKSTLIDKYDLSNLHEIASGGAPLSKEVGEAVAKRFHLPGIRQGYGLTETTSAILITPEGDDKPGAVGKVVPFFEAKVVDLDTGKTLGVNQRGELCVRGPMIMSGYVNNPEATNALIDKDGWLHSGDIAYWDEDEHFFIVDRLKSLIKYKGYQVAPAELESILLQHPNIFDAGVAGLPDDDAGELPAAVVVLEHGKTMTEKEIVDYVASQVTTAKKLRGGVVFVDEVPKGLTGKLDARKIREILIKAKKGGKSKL
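Purified P. pyralis luciferase (10nM final) with 10uM D-luciferin and 10uM ATP (Km levels) in 50mM Tris acetate pH 7.5, 10mM Mg acetate, 0.01% Tween-20, 0.05% BSA; qHTS 6-point titration, ~60 µM downward; luminescence read.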
ELG1 genotoxic: genotoxicity induction in ELG1-luciferase HEK293T cells; HEK293T ELG1-luciferase reporter, luminescence, 16 h; Potency, µM (top dose mostly 46 µM), for the others: at the top dose activity change, positive = activation, hits mostly activators; 330,000 tested, 1.3% active; AID 504466; further: % of control where 0% means no effect; nearly all actives have a fitted effect of over 60% in size
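Screening used a luciferase reporter fused to human ELG1 in HEK293T cells. Luminescence was read on a CCD plate imager after 16 hr exposure and 30 min ONE-Glo incubation.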
Rab9 prom act: activators of Rab9 promoter; Huh7 Rab9 promoter-luciferase reporter, luminescence, 24 h; Potency, µM (doses to about 9.22 µM), for the others: at the highest dose activation, negative = inhibition, actives largely listed as activators; 320,000 tested, 2.8% active; further: % of control where 0% means no effect; nearly all actives have a fitted effect of over 60% in size
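Luminescence read-out: Huh7 cells stably expressing Rab9-luciferase, treated 24 h with compound at 37 °C, then lysed with luciferase reagent for 10 min at ambient before reading.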
Luc counter: counter-screen: inhibitors of Kinase-Glo firefly luciferase; Q27757; Kinase-Glo luciferase, ATP luminescence, 8 min; Potency, µM (highest dose often 38.3 µM), for the others: at the highest dose activity change, negative = inhibition, actives largely listed as inhibitors; 200,000 tested, 0.28% active; further: on the % scale 0 is the no-effect control and ±100 the full control effect; nearly all actives have a fitted effect of over 60% in size
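Kinase-Glo luciferase light output from ATP and luciferin was measured with 10 uM ATP, within the enzyme's linear range. Buffer: 50 mM imidazole pH 7.2, 50 mM KCl, 7 mM MgCl2, 0.01% Tween 20, 0.05% BSA; luminescence read after 8 min at ambient temperature.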
SMN2 splice up: enhancers of SMN2 splice variant expression; HEK293 SMN2-luciferase splicing reporter, luminescence, 30-36 h; 210,000 tested, 2.8% active; Potency, µM (titrated, usually from 46.1 µM), for inactives: top-dose activity change, positive = activation, usual class: activators; further: % of control where 0% means no effect; nearly all actives have a fitted effect of over 55% in size
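qHTS luciferase splicing reporter: luminescence rises when SMN2 exon 7 is included in transfected HEK293 cells. Compound exposure lasted 30-36 h at 37C, with 4.5 mM final sodium butyrate as control, followed by a ONE-Glo read.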
The depositor's hits bear a star; ? = inconclusive; . = no result given; [ ] = dose if it differs, or a comment. The call rests on the fitted dose curve; in most records, active means well fitted curve in the direction sought with a large enough effect; inconclusive means small, poorly fitted or top-dose-only effect, or another doubt; inactive means no such curve, though single readings can be large; an effect the other way counts as inactive or inconclusive. Potency means the concentration at half of the fitted maximal effect.

SMILES	NPC1 prom act	FLuc modulator	ELG1 genotoxic	Rab9 prom act	Luc counter	SMN2 splice up
CCN(CC)C(=O)C1CCCN(c2ncnc3c2cnn3-c2ccc(Cl)cc2)C1 (configuration not stated)	-8%	17µM*	-10%	-5%	.	.
O=C(Nc1cnn(C23CC4CC(CC(C4)C2)C3)c1)c1cc(-c2ccccc2)on1	-1%	-1%	-2%	-5%	3%	5%
COc1ccc(C(=O)N/N=C/c2ccc(OC(=O)c3ccccc3)cc2)cc1	1%	0%	?	6%	-2%	-10%[1.84 µM]
O=C(COc1ccc2ccccc2c1)NNC(=O)Cc1cccc2ccccc12	-5%	3%	1%	0%	-5%	-16%
O=C(Nc1ccc2oc(-c3cccnc3)nc2c1)c1ccc(Br)o1	6%	-11%	8%	-1%	-4%	-26%
Cc1oc2cc3oc(=O)c(CC(=O)O)c(C)c3cc2c1-c1ccccc1	0%	-19%	4%	-2%	.	.
COCCCNc1ncnc2c1cnn2-c1ccc(C)cc1C	0%	-17%	4%	-6%	1%	29%
C/C(=N\Nc1nc2ccccc2s1)c1ccc(Br)s1	26%	15µM*	-8%	15%	.	.
Cc1ccc(-c2n[nH]c3c2C(c2cccs2)N(c2ccc(Cl)cc2)C3=O)cc1 (configuration not stated)	.	4%	.	.	.	-54%
CC(C)CC(=O)Nc1ccc2c(c1)oc1ccccc12	1µM*	2.1µM*	19%	1µM*	-2%	5.6µM*
O=c1c2ccccc2cnn1-c1ccc(Cl)cc1	1.4µM*	5.4µM*	?	1µM*	-10%	10µM*
Cc1ccc(-c2nn(-c3ccccc3)c3c2cnc2ccccc23)cc1C	.	-1%	.	.	.	-2%
COc1ccc(NC(=O)c2coc3ccccc23)cc1OC	?	13µM*	?	?	6%	20%
COc1ccc(N(Cc2nnc3n2CCCCC3)C(=O)Nc2cccc(C)c2)cc1Cl	.	1%	.	.	.	.
O=C(O)c1cccc(NS(=O)(=O)c2ccc(C3CCCCC3)cc2)c1	-4%	27µM*	2%	-3%	2%	17%
COc1ccc(-c2cc(-c3cc(OC)ccc3O)[nH]n2)cc1	?	24µM*	9.2µM*	?	1%	?
CS/C(N)=N/N=C/c1cc(C)ccc1O	1.1µM*	1.2µM*	7.3µM*	0.16µM*	.	.
Cc1ccc(CCNC(=O)CCCn2c(=O)c3ccccc3n(Cc3ccccc3C)c2=O)cc1	.	2%	.	.	.	6%
O=C(/C=C/c1ccc(-c2cccc([N+](=O)[O-])c2)o1)N1CCOCC1	?	?	?	4µM*	.	.
O=C(CSc1nc2ccccc2n1CC(=O)Nc1ccc(F)cc1F)Nc1ccc(F)cc1	.	0%	.	.	.	.
Cc1cc(NC(=O)c2cccc(Oc3ccccc3)c2)n[nH]1	2.8µM*	6.7µM*	?	0.89µM*	-7%	?
CCc1nnc(NS(=O)(=O)c2ccc(N/C=C\C(=O)c3ccc(C)cc3)cc2)s1	0%	19µM*	8%	-7%	-3%	23%
CC(C)(C)C1CCc2c(sc(NC(=O)c3ccco3)c2C(N)=O)C1 (configuration not stated)	?	0.43µM*	?	2.8µM*	4%	-60%
O=C(Nc1ccccc1)OC1CC2CC1C1CCCC21 (configuration not stated)	?	7.6µM*	?	2.5µM*	6%	.
Cc1cc(NC(=O)COC(=O)c2ccccc2S(=O)(=O)N(C)c2ccccc2)no1	-11%	4%	-14%	8%	2%	6.3µM*
SMILES	NPC1 prom act	FLuc modulator	ELG1 genotoxic	Rab9 prom act	Luc counter	SMN2 splice up
Cc1ccc(S(=O)(=O)c2cn(C)c3cc(N4CCCCCC4)c(F)cc3c2=O)cc1	.	4%	.	.	.	.
O=C(N/N=C/c1cc([N+](=O)[O-])ccc1O)c1ccc2c(c1)OCCO2	-9%	?	?	-11%	-1%	-96%
CCc1ccc(-n2c(=O)c3c4c(sc3n(Cc3cc(=O)n5c(C)cccc5n3)c2=O)CCC4)cc1	.	-1%	.	.	.	-4%
COc1ccc(SCC(=O)Nc2ccc(N3CCN(C)CC3)c(F)c2)cc1	-1%	?	10%	4%	2%	-15%
COc1ccc(NC(=O)Nc2ccccc2F)c(C)c1	24%	-9%	7%	?	5%	.
CCCC(=O)Nc1cc2nn(-c3ccc(OC)cc3)nc2cc1C	.	?	.	.	.	22%
CCCn1nnc(NC(=O)c2ccc(OCC)c(Cl)c2)n1	3%	6%[2.3 µM]	10%	23%	0%	3%
Cc1ccc(NC(=O)c2cc(C)n(-c3ccccc3)c2C)cc1	-2%	0.054µM*	0.23µM*	?	-16%	-94%
CCCOc1cccc(-c2cc(C(=O)N/N=C/c3cccnc3)c3ccccc3n2)c1	2%	7.6µM*	-15%	-4%	.	.
C/C(=N\Nc1nccnc1Cl)c1ccc(O)c(C)c1	?	11µM*	?	?	.	.
Clc1ccc(-n2ncc3c(NCc4ccco4)ncnc32)cc1	?	6µM*	-7%	2.5µM*	-1%	-19%
COc1ccc(NC(=O)c2sc(SCc3ccccc3)nc2N)cc1	16%	?	-3%	19%	7%	-1%
COc1cc(/C=N/NC(=O)c2ccc(-n3cccc3)cc2)ccc1O	-6%	21µM*	0%	-7%	0%	29%
O=C(Nc1ccc(F)c(F)c1)c1ccccc1	?	?	21µM*	?	.	.
Cc1cccc(OCC(=O)Nc2ccc(-c3nc4ccccc4o3)cc2)c1C	.	1%	.	.	.	?
COc1ccccc1CCNC(=O)c1nc(-c2cccs2)no1	?	17µM*	?	?	-4%	?
Clc1ccc(-c2nc3nc4ccccc4nc3n2Cc2ccco2)cc1	0%	?	23µM*	4%	-6%	18µM*
O=C(O)c1cc2cc(OCc3ccccc3)ccc2[nH]1	5%	19µM*	12%	10%	1%	-2%
Cc1ccc(S(=O)(=O)OCC(=O)O)cc1	.	.	.	.	-6%[7.66 µM]	-18%[9.22 µM]
CCCCC(=O)Nc1cccc(NC(=O)CC)c1	1%	0%[2.3 µM]	2%	3%	0%	5%
COc1ccc2nc(NC(=O)CS(=O)(=O)Cc3ccccc3)sc2c1	-1%	?	5%	11%	0%	15%
O=C(Nc1ccc(O)c(C(=O)O)c1)c1cccc(NC(=O)c2ccco2)c1	-1%	11µM*	-1%	-5%	.	.
CC(=O)c1ccc(NC(=O)CSc2nnc(NC(=O)NC3CCCCC3)s2)cc1	.	0.48µM*	.	.	.	.
C[C@@]12CCC(=O)C=C1CC[C@@H]1[C@@H]2[C@H](O)C[C@]2(C)[C@@H]1CC[C@]2(O)C(=O)CO	.	.	.	.	0%[17.1 µM]	-8%[20.6 µM]
COc1ccc(C2CC(c3ccc(OC)cc3O)=NN2C(=O)c2ccccc2)cc1 (configuration not stated)	-4%	4%	0%	5%	.	.
CC(=O)Nc1ccc(NC(=O)CSc2nc3ccccc3o2)cc1	14%	-2%	7%	3%	3%	20%
CCC(C)NC(=O)C1CCN(S(=O)(=O)c2ccc3c(ccn3CC)c2)CC1 (configuration not stated)	.	5%	.	.	.	.
CCOc1ccc(CCNC(=O)c2sc3nc4n(c(=O)c3c2C)CCCC4)cc1	.	0%	.	.	.	.
